# From the supplement of paper PMC8728848
# The sample as a whole holds a higher share of the strongest signals than the screen did.
# Experiments:
# Assay in all cases: glycan array binding signal (z-score within array); higher = stronger binding
# Settings in all cases: glycan notation: IUPAC condensed, linker removed
# [1] = molecular target: Neu5Ac(a2-3)Gal(b1-4)GlcNAc(b1-6)GalNAc
# How it was run: (§1)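 The binding signal is a Z-score computed within each array. Data were drawn from 3228 arrays in the Consortium for Functional Glycomics database, restricted to those with a known protein sequence. Scores were averaged over arrays of the same protein sequence at different concentrations or buffers, and over linkers, and negative values can be taken as non-binding.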
# [2] = molecular target: Neu5Ac(a2-3)Gal(b1-4)GlcNAc(b1-6)[Gal(b1-3)]GalNAc
# How it was run: as §1
# [3] = molecular target: Neu5Ac(a2-3)[GalNAc(b1-4)]Gal(b1-4)GlcNAc
# How it was run: as §1
# [4] = molecular target: Neu5Ac(a2-3)[GalNAc(b1-4)]Gal(b1-4)GlcNAc(b1-3)GalNAc
# How it was run: as §1
# [5] = molecular target: Neu5Ac(a2-6)Gal(b1-4)GlcNAc(b1-2)Man(a1-3)[Neu5Ac(a2-6)Gal(b1-4)GlcNAc(b1-2)Man(a1-6)]Man(b1-4)GlcNAc(b1-4)GlcNAc
# How it was run: as §1
# [6] = molecular target: Neu5Ac(a2-6)Gal(b1-4)GlcNAc(b1-3)GalNAc
# How it was run: as §1
# [7] = molecular target: Neu5Ac(a2-6)Gal(b1-4)GlcNAc(b1-6)[Gal(b1-3)]GalNAc
# How it was run: as §1
# [8] = molecular target: Neu5Ac9Ac(a2-3)Gal(b1-4)GlcNAc
# How it was run: as §1
# [9] = molecular target: Neu5Gc(a2-3)Gal(b1-3)[Fuc(a1-4)]GlcNAc
# How it was run: as §1
# [10] = molecular target: Neu5Gc(a2-3)Gal(b1-4)GlcNAc(b1-3)Gal(b1-4)GlcNAc(b1-2)Man(a1-3)[Neu5Gc(a2-3)Gal(b1-4)GlcNAc(b1-3)Gal(b1-4)GlcNAc(b1-2)Man(a1-6)]Man(b1-4)GlcNAc(b1-4)GlcNAc
# How it was run: as §1
# [11] = molecular target: Neu5Gc(b2-6)Gal(b1-4)GlcNAc
# How it was run: as §1
binder,measurement,setting,value
SP16664B-bot-474-25-474 (Bacteroides ovatus) (protein) CEEDIEIGNKIDESSYLASTQLSGLLLDENTNKNSSVIELRNNEYSTNVVFRLSKLPQKGVDVQIAVEESYAAIYNTIHETDFEVFPAANVKIANNGTFVLAPDDKVTPSVKVTLTAFDGMEEDKTYIVPLTVTSSTEGVTFTETSKHMVLLVQDYRNKPNTNKGEDAVQTVLYFEVNDTNPLNALEFLTESGKYFFDHIVLFAANINWDPEKQRVYLANNENVQFLLDNNDKYLQPLRKAGMKIIISILGNHDEAGVAQLSDMGAREFARELAAYCRAYNLDGVAFDDEYSNSPDLSNPWLASPSAYAGSRLMYECKAVMPEKIVSLYNLGNMYSSSLQVIDGIEPGQYCDYAVADYGGAAGPGTGMTLKQCAGMSIELRRGSGNSSESTARSRKEAGYGYYMFFALDPSLYGSQVYRCQSVCKGLYDETLVYPSYYYKKNSTEREAIN,glycan array binding signal (z-score),[1],-0.362
same,glycan array binding signal (z-score),[2],-0.456
same,glycan array binding signal (z-score),[3],-0.21
same,glycan array binding signal (z-score),[4],0.051
same,glycan array binding signal (z-score),[5],-0.081
same,glycan array binding signal (z-score),[6],-0.034
same,glycan array binding signal (z-score),[7],-0.15
same,glycan array binding signal (z-score),[8],-0.181
same,glycan array binding signal (z-score),[9],-0.071
same,glycan array binding signal (z-score),[10],-0.304
same,glycan array binding signal (z-score),[11],0.041
